The list is not random: actives were taken first. Their share in the collection is about 2.4%.
Pol eta inh-1 – qHTS for Inhibitors of Polymerase Eta | DNA polymerase eta (Homo sapiens), Q9Y253 | recombinant Pol eta, fluorescent DNA replication assay | Potency, µM (highest dose often 114 µM), for the others: at the top dose activity change, negative = inhibition, actives largely listed as inhibitors | 390,000 compounds, 1.2% hits | AID 588591, 2011; further: on the % scale 0 is the no-effect control and ±100 the full control effect
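Fluorescent replication assay: 50 nM final substrate added after a 15 min room-temperature compound preincubation with 10 nM enzyme. Signal taken at 0 min and again at 10 min.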
POLI inh – qHTS for Inhibitors of Polymerase Iota. AID 588590, 2011. 390,000 compounds, 1% hits. Potency, µM (highest dose often 115 µM), without a hit: top-dose activity, negative = inhibition, most hits filed as inhibitors. Pol iota fluorescent replication assay, 10 min. DNA polymerase iota (Homo sapiens), Q9UNA4
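Fluorescent replication assay read twice, at 0 min and 10 min after adding 50 nM (final) substrate. Enzyme (10 nM) and compounds were first incubated 15 min at room temperature; enzyme-free buffer wells were negative controls.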
WRN helicase inh-1 – qHTS for Inhibitors of WRN Helicase; Bifunctional 3'-5' exonuclease/ATP-dependent helicase WRN (Homo sapiens), Q14191; WRN helicase unwinding, fluorescent forked duplex, kinetic; Potency, µM (highest dose often 114 µM), for inactives: at the top dose activity change, negative = inhibition, most hits filed as inhibitors; 360,000 compounds, 0.46% hits; AID 651768, 2012; further: on the % scale 0 is the no-effect control and ±100 the full control effect; nearly all actives have a fitted effect of over 55% in size
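Primary qHTS, 1536-well format. 20 nM WRN + compound, 15 min RT; start with 100 nM forked fluorophore/quencher duplex, 2 mM ATP (final); kinetic read ex 525/em 598 nm.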
FEN1 inh-1 – qHTS Assay for the Inhibitors of Human Flap endonuclease 1 (FEN1); P39748; Potency, µM (series often up to 114 µM), without a hit: at the top dose activity change, negative = inhibition, usual class: inhibitors; AID 588795, 2011; Recombinant FEN1 flap cleavage, fluorescence, 15 min; 390,000 compounds, 0.35% hits; further: on the % scale 0 is the no-effect control and ±100 the full control effect; nearly all actives have a fitted effect of over 65% in size
Target sequence (P39748 whole entry, looked up): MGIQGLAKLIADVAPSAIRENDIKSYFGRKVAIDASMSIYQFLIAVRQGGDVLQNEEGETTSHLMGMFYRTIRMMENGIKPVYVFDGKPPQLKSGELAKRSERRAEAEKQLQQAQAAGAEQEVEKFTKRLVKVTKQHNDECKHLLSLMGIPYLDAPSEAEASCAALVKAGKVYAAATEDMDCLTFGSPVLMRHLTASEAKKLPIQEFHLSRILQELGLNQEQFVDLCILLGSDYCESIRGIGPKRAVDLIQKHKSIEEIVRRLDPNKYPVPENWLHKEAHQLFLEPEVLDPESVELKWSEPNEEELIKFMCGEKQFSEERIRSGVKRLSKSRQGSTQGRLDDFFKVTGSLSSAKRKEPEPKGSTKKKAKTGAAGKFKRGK
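Recombinant FEN1 (10 nM) was preincubated with pin-transferred compounds for 15 min at room temperature, then flap DNA substrate (50 nM final) was added. Plates were read at 0 and 15 min, and normalized concentration–response data were fitted to a four-parameter Hill equation.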
POLB inh – qHTS Assay for Inhibitors of DNA Polymerase Beta; Pol beta primer extension/strand displacement, fluorescence kinetic; P06746; 340,000 compounds, 1.3% hits; Potency, µM (titrated, usually from 114 µM), without a hit: at the top dose activity change, negative = inhibition, actives largely listed as inhibitors; further: on the % scale 0 is the no-effect control and ±100 the full control effect
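Pol beta (10 nM) and compounds were preincubated 15 min at room temperature, then 50 nM substrate (final) started primer extension/strand displacement. Reads were taken at 0 and 10 min; concentration-response data were fitted to a four-parameter Hill equation.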
Pol kappa inh-1 – qHTS for Inhibitors of Polymerase Kappa | DNA polymerase kappa (Homo sapiens), Q9UBT6 | purified Pol kappa, fluorescent DNA synthesis assay, 10 min | Potency, µM (top dose mostly 107 µM), without a hit: at the highest dose activity, negative = inhibition, hits mostly inhibitors | 400,000 compounds, 0.53% hits | AID 588579, 2011; further: on the % scale 0 is the no-effect control and ±100 the full control effect
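Here, compound and 10 nM enzyme are combined for 15 min at room temperature; adding 50 nM substrate (final) starts DNA synthesis, tracked by fluorescence at 0 and 10 min against buffer-only wells.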
TbPGK inh – qHTS for inhibitors of Phosphogylcerate Kinase: Hit Validation Screen | shares compounds with Pol kappa inh-1 | TbPGK coupled GAPDH assay, Kinase-Glo luminescence | Potency, µM (titrated, usually from 57.5 µM), without a hit: top-dose activity change, negative = inhibition, hits mostly inhibitors | 500 compounds, 79% hits | AID 686980, 2013; further: on the % scale 0 is the no-effect control and ±100 the full control effect; nearly all actives have a fitted effect of over 65% in size
Pol iota confirm – qHTS for Inhibitors of Polymerase Iota: Confirmatory Assay for Cherry-picked Compounds | 1,500 compounds, 77% hits | Pol iota primer extension, TAMRA/BHQ fluorescence | Potency, µM, usual class: inhibitors | shares compounds with Pol kappa inh-1
Pol kappa inh-2 – qHTS for Inhibitors of Polymerase Kappa: Confirmatory Assay for Cherry-picked Compounds | shares compounds with Pol eta inh-1 | purified Pol-kappa, fluorescent strand-displacement substrate | Potency, µM, usual class: inhibitors | 920 compounds, 76% hits | AID 720501, 2013
Pol eta inh-2 – qHTS for Inhibitors of Polymerase Eta: Confirmatory Assay for Cherry-picked Compounds; Pol eta primer extension, TAMRA/BHQ fluorescence, 10 min; shares compounds with Pol eta inh-1; 2,600 compounds, 64% hits; Potency, µM, actives largely listed as inhibitors
FEN1 inh-2 – qHTS Assay for the Inhibitors of FEN1: Confirmatory Assay for Cherry-picked Compounds; shares compounds with FEN1 inh-1; Potency, µM, most hits filed as inhibitors; FEN1 flap cleavage, TAMRA/BHQ2 fluorogenic DNA substrate; 880 compounds, 79% hits; further: nearly all actives have a fitted effect of over 60% in size
WRN helicase inh-2 – qHTS for Inhibitors of WRN Helicase: Confirmatory Assay for Cherry-picked Compounds; 610 compounds, 63% hits; WRN helicase DNA unwinding, fluorescence kinetic; Potency, µM (series often up to 57.1 µM), for the others: top-dose activity, negative = inhibition, actives largely listed as inhibitors; AID 720497, 2013; shares compounds with WRN helicase inh-1; further: nearly all actives have a fitted effect of over 65% in size
TO displacement – qHTS for Inhibitors of WRN Helicase: Thiazole Orange DNA Binding Counterscreen. shares compounds with WRN helicase inh-1. thiazole orange DNA binding displacement, fluorescence. Potency, µM (titrated, usually from 57.1 µM), without a hit: top-dose activity change, negative = inhibition, usual class: inhibitors. 610 compounds, 10% hits. AID 720499, 2013;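 further: drop in dye fluorescence marks compound binding to DNA; on the % scale 0 is the no-effect control and ±100 the full control effect; nearly all actives have a fitted effect of over 60% in size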
BLM counter – qHTS for Inhibitors of WRN Helicase: BLM Helicase Counterscreen for WRN Inhibitors | AID 720503, 2013 | 610 compounds, 60% hits | Potency, µM (titrated, usually from 57.1 µM), for the others: at the top dose activity change, negative = inhibition, most hits filed as inhibitors | shares compounds with WRN helicase inh-1 | Recombinant BLM helicase DNA unwinding, red fluorescence; further: nearly all actives have a fitted effect of over 60% in size
* = called active by the depositor; [ ] = remark or other dose. The call rests on the fitted dose curve; in most records, active means well fitted curve in the direction sought with a large enough effect; inconclusive means small, poorly fitted or top-dose-only effect, or another doubt; inactive means no such curve, though single readings can be large; an effect the other way counts as inactive or inconclusive. Potency means the concentration at half of the fitted maximal effect.

What do the screens show for `Cc1cc(Cl)ccc1OCC(=O)Nc1cccc(-c2nc3ccccc3o2)c1`?
POLI inh: -4%; FEN1 inh-1: 0%; Pol kappa inh-1: -8%

Results for O=C(CSc1nc2ccccc2o1)N/N=C/c1ccc(O)c(O)c1 ?
Pol eta inh-1: 3.5µM*; POLI inh: 2.5µM*; WRN helicase inh-1: 8.9µM*; FEN1 inh-1: inconclusive; POLB inh: inconclusive; Pol kappa inh-1: 7.1µM*; TbPGK inh: 3.3µM*; Pol iota confirm: 17*; Pol kappa inh-2: 8.4*; Pol eta inh-2: 12*; WRN helicase inh-2: 2.7µM*; TO displacement: inconclusive; BLM counter: 1.9µM*

Results for COc1ccc2nc(C)cc(SCC(=O)N/N=C/c3ccc(O)c(O)c3)c2c1 ?
Pol eta inh-1: 4.5µM*; POLI inh: 16µM*; WRN helicase inh-1: 14µM*; FEN1 inh-1: inconclusive; POLB inh: 2.2µM*; Pol kappa inh-1: 28µM*; Pol iota confirm: inconclusive; Pol eta inh-2: 24*; WRN helicase inh-2: 4.8µM*; TO displacement: inconclusive; BLM counter: 6.1µM*

Results for O=C(C[n+]1cc(Br)cc(Br)c1)c1ccc2c(c1)CCCC2 ?
POLI inh: 20%; FEN1 inh-1: -8%; Pol kappa inh-1: -18%

How did Cc1cc(C)nc(NS(=O)(=O)c2ccc(Br)cc2)n1 do in these assays?
Pol eta inh-1: -13%; POLI inh: 42%; WRN helicase inh-1: 2%; FEN1 inh-1: 5%; POLB inh: 4%; Pol kappa inh-1: -23%

Screening results (PubChem)
